Results on 47 molecules are retold here after PubChem BioAssay AID2012 (Sanford-Burnham Center for Chemical Genomics, 2009).

Among all 290,000 compounds or so, about 2,700 (0.93%) were called active. The sample holds actives, similar compounds and a random draw of the others, so the mix is not that of the screen. The rule behind the calls is not given here.

This assay concerns the target Eukaryotic translation initiation factor 4H (Homo sapiens) (UniProt Q15056). Description: eIF4H binding inhibition – biochemical, uHTS, fluorescence polarization, translation initiation inhibitor project, primary screen (AID 2012).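 Note: calls also rest on retests at 20 µM and on dose response follow-up.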 The conditions noted are these: eIF4H fluorescence polarization binding assay, stronger effect = higher value.

The term inhibition denotes the change of the read-out against control, counted positive when it falls.

Consider `Cc1ccc2nc3c(cc(C(=O)NCCc4ccccc4)c(=N)n3CC3CCCO3)c(=O)n2c1` (centres undefined), for which the inhibition (at 35 µM) is 94.7% (active).

Regarding `Cc1ccc(CNC(=O)CCS(=O)(=O)c2ccc3c(c2)CC(C)N3C(=O)C2CC2)o1` (centres undefined), where the note is “at 35 µM”, the inhibition is -4.8% (inactive).

For the molecule `O=C(Nc1ccc(S(=O)(=O)Nc2ccccn2)cc1)c1ccccc1`, the inhibition (at 35 µM) was -9.1% (inactive).

In the case of `COC(=O)c1ccccc1NC(=O)CSc1n[nH]c(-c2ccncc2)n1`, the inhibition (at 35 µM) is 3.3% (inactive).

`S=C(NCc1ccc2c(c1)OCO2)NCc1ccco1`: the inhibition (at 35 µM) is -0.2% (inactive).

Turning to `COc1cccc(/C=N/NC(=O)CNC(=O)c2ccc(S(=O)(=O)N3CCOCC3)cc2)c1OC`, for the setting “at 35 µM”, the inhibition is 7.4% (inactive).

Regarding `CCn1c(/C=C/c2ccc([N+](=O)[O-])o2)nc2ccccc2c1=O`, the inhibition by setting is: (at 35 µM) 83.6% (active); (confirmation average, at 20 µM) 56.8%.

As for `COc1cc(/C=N/NC(=O)c2cc(C)n(-c3ccc(F)cc3)c2C)cc(OC)c1O`, under “at 35 µM”, the inhibition was 0.7% (inactive).

Consider `CCc1ccc(-c2nc(SCC(=O)NC3CCCC3)n[nH]2)cc1`, for which, where the note is “at 35 µM”, the inhibition is 45.6% (inactive).

In the case of `CN1CCN(C(=O)C(=O)c2cn(CC(=O)N3CCCC3)c3ccccc23)CC1`, under “at 35 µM”, the inhibition was -7.2% (inactive).

For `Cc1c(Cl)cnc(NC(=O)COC(=O)c2ccc(S(=O)(=O)NCc3ccco3)cc2)c1Cl`, the inhibition is, setting by setting: (at 35 µM) 58.6% (active); (confirmation average, at 20 µM) 87.4%.

For the molecule `COc1ccc(-c2csc(Nc3ccc(O)cc3)n2)cc1`, under “at 35 µM”, the inhibition was 9.7% (inactive).

Consider `CCOc1ccc(NC(=O)c2cccc3c2C(=O)N(CC2CCCO2)C3)cc1` (centres undefined), for which the inhibition (at 35 µM) was 3% (inactive).

As to `COc1cccc(C2Nc3cccc4cccc(c34)N2)c1`, the inhibition by setting is: (at 35 µM) 59.9% (active); (confirmation average, at 20 µM) 98.5%.

For `Cc1ccc(C(=O)c2coc3ccc(O)c(CN(C)C)c23)cc1`, the inhibition (at 35 µM) is -10.3% (inactive).

As to `O=C(CSCc1ccccc1)N1CCc2ccccc21`, under “at 35 µM”, the inhibition is 2.4% (inactive).

As to `CCCCNC(=O)C1(O)c2ccccc2NC(=O)N1c1ccc(Cl)cc1` (centres undefined), where the note is “at 35 µM”, the inhibition was -2.3% (inactive).

With `Fc1cc(F)c2nc(N3CCOCC3)sc2c1`, under “at 35 µM”, the inhibition was -7.8% (inactive).

For `COc1ccc(NC(=O)C2=CC(c3ccc(OC)c(OC)c3)=NS(=O)(=O)N2C)cc1`, the inhibition (at 35 µM) was 1.5% (inactive).

As for `COc1ccc(S(=O)(=O)Nc2ccccc2C(=O)N2CCCC2)cc1C`, the inhibition (at 35 µM) is -2.4% (inactive).

Take `CNC(=O)c1sc(Nc2ccc(OCc3ccccc3)cc2)nc1C`: the inhibition (at 35 µM) is 8% (inactive).

On to `O=C(CN1C(=O)c2cccnc2Oc2ccc(Cl)cc21)Nc1ccc(F)cc1`, for which the inhibition (at 35 µM) was -8.2% (inactive).

`Cc1ccc(-n2c(C)cc(C(=O)CN3C(=O)C(=O)N(C4CCCC4)C3=O)c2C)cc1`: the inhibition (at 35 µM) is 1.2% (inactive).

Take `O=C(COC(=O)CCC(=O)c1cccs1)NCc1ccco1`: the inhibition (at 35 µM) was 87% (active) and the inhibition (confirmation average, at 20 µM) came to 63.4%.

Turning to `COc1cccc(NC(=O)C(=O)c2cn(CC(=O)N3CCOCC3)c3ccccc23)c1`, under “at 35 µM”, the inhibition was -12.2% (inactive).

Turning to `O=S(=O)(Oc1ccccc1C(=S)N1CCOCC1)c1ccc(Cl)cc1`, the inhibition (at 35 µM) is 1% (inactive).

Regarding `CCCSc1nc(NCc2ccco2)c2c3c(sc2n1)COC(C)(CC)C3` (centres undefined), the inhibition (at 35 µM) was 4.7% (inactive).

For the molecule `CNc1nc(-c2ccccc2)cc(-c2ccccc2)n1`, for the setting “at 35 µM”, the inhibition was -3.9% (inactive).

As for `CSc1ccc(/C=N/N2CCN(Cc3ccccc3Cl)CC2)cc1`, under “at 35 µM”, the inhibition was 0.6% (inactive).

Turning to `O=C(CNC(=O)c1ccc(Br)o1)NCC1CCCO1` (centres undefined), the inhibition (at 35 µM) was -11.8% (inactive).

For the molecule `CS(=O)(=O)N1CCc2cc(C(=O)Nc3ccccc3Br)ccc21`, the inhibition (at 35 µM) is -0.6% (inactive).

As to `O=S(=O)(c1ccc(Br)cc1)N1CCC(c2nc3ccccc3[nH]2)CC1`, the inhibition (at 35 µM) is -8.2% (inactive).

Regarding `O=C(CN1C(=O)C2C3C=CC(C3)C2C1=O)NCCc1ccccc1Cl` (centres undefined), the inhibition (at 35 µM) was -10.5% (inactive).

With `O=[N+]([O-])c1ccccc1/C=N/n1c(COc2ccccc2)n[nH]c1=S`, the inhibition (at 35 µM) is -1.1% (inactive).

Consider `Cc1ccc2[nH]c(=O)c(CN(C)S(=O)(=O)c3cccc4nonc34)cc2c1`, for which the inhibition (at 35 µM) is -5.4% (inactive).

For `Cc1cc(C)cc(OCC(=O)NNC(=O)CCN2C(=O)c3ccccc3C2=O)c1`, the inhibition was 2.3% (active) (at 35 µM) and 87.4% (confirmation average, at 20 µM).

On to `C=CCOc1cccc(C2C(C(=O)c3ccc(C)o3)=C(O)C(=O)N2CCCn2ccnc2)c1` (centres undefined), for which the inhibition (at 35 µM) is -4.1% (inactive).

Take `Cc1ccc(C(C[N+](=O)[O-])c2c(C)cc3ccccn23)cc1` (centres undefined): the inhibition is 54.1% (active) (at 35 µM) and 84.9% (confirmation average, at 20 µM).

Take `O=C(CCc1nnc2ccc(NCc3ccco3)nn12)Nc1cc(F)ccc1F`: the inhibition is 75.2% (active) (at 35 µM) and 75.7% (confirmation average, at 20 µM).

Take `O=C(O)CCn1c(Cc2ccccc2)nc2ccccc21`: the inhibition (at 35 µM) was 0.7% (inactive).

Consider `O=C(c1ccc[nH]c1=S)N1CCN(S(=O)(=O)c2ccc(Br)cc2Cl)CC1`, for which the inhibition (at 35 µM) is -10.2% (inactive).

For `COc1ccc(NS(=O)(=O)c2ccc(N3CCN(CCO)CC3)c([N+](=O)[O-])c2)cc1`, the inhibition (at 35 µM) was -9.3% (inactive).

For `CCCCOC(=O)c1[nH]c(C)c(C(=O)OC)c1C`, the inhibition (at 35 µM) is 4.8% (inactive).

As for `COc1ccc(Cc2nnc(NC(=O)Cc3cccs3)s2)cc1`, the inhibition (at 35 µM) was 71.3% (active).

On to `COc1ccc(CSc2nnnn2-c2ccc(O)cc2)cc1F`, for which the inhibition (at 35 µM) is -12% (inactive).

As to `Cc1ccn2c(c1)nc(=O)c1cc(S(=O)(=O)N3CCC(C)CC3)ccc12`, the inhibition (at 35 µM) is -3.5% (inactive).

Turning to `O=C1N/C(=C/c2cccn2-c2ccccc2)C(=O)N1c1cccc(Cl)c1`, the inhibition (at 35 µM) is 2.6% (inactive).
